L3MBTL1 inh: inhibitors of human L3MBTL1 | AID 485360 | Q9Y468 | AlphaScreen L3MBTL1–H3K9me1 peptide binding | Potency, µM (top dose mostly 57.1 µM), most hits filed as inhibitors | actives 0.66% (n = 230,000); note: nearly all actives have a fitted effect of over 60% in size
Target sequence (Q9Y468 whole entry, looked up): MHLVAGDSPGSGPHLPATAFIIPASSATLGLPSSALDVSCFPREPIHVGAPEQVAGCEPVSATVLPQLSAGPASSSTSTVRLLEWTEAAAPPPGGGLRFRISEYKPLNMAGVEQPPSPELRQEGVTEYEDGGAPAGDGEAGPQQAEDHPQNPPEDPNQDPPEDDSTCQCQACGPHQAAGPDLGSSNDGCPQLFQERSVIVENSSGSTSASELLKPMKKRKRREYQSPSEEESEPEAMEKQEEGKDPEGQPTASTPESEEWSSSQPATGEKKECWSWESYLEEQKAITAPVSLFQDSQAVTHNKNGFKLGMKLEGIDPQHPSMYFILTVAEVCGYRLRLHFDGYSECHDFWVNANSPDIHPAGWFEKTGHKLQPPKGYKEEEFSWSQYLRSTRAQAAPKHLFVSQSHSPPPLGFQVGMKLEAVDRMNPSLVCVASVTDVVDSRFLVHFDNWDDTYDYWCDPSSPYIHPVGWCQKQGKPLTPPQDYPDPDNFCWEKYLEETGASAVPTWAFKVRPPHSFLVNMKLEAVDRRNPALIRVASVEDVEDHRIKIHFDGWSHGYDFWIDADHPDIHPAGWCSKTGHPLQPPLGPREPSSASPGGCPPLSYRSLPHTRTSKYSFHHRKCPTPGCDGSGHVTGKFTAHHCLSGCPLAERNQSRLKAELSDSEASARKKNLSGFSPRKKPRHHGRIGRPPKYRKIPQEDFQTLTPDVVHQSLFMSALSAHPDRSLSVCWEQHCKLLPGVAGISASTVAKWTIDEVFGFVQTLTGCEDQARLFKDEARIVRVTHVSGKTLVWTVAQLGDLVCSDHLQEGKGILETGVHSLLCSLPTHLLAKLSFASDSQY
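AlphaScreen assay: L3MBTL1 (50 nM final) was preincubated 30 min at room temperature with biotinylated H3(1-15)K9me1 peptide (75 nM final), then 30 min with library compounds; streptavidin donor and nickel chelate acceptor beads (10 ug/mL final) added, 30 min dark.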
BAZ2B block: inhibitors of human BAZ2B bromodomain; Q9UIF8; AlphaScreen BAZ2B-H3K14Ac peptide displacement; Potency, µM (doses to about 114 µM), hits mostly inhibitors; actives 4.4% (n = 360,000); AID 504333; note: nearly all actives have a fitted effect of over 60% in size
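Compounds, titrated to a top concentration of 110 uM, were incubated 30 min at room temperature with preformed BAZ2B/acetyl-K14 H3 peptide complex (50 nM each). Proximity signal was measured by AlphaScreen after 20 min with beads.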
HP1b chromo inh: inhibitors of HP1-beta chromodomain binding to methylated histone tails | actives 0.56% (n = 390,000) | Potency, µM (highest dose often 114 µM), usual class: inhibitors | AID 540317 | AlphaScreen HP1-beta / biotin-H3K9me3 peptide binding | P83916; note: nearly all actives have a fitted effect of over 70% in size
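Compound inhibition of the preformed complex between 50 nM HP1-beta and 50 nM biotinylated H3K9me3 peptide was read by AlphaScreen. Buffer was PBS pH 7.4 with 0.01% Tween-20. Incubations ran 30 min at room temperature, with 10 ug/mL donor/acceptor beads.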
JMJD2A Tudor: blocks the human JMJD2A Tudor domain. O75164. AlphaScreen JMJD2A-Tudor / H3K4me3 peptide binding. Potency, µM (top dose mostly 114 µM), actives largely listed as inhibitors. actives 4.4% (n = 390,000); note: nearly all actives have a fitted effect of over 50% in size
G9a block: blocks human histone lysine methyltransferase G9a; G9a H3K9 monomethylation, AlphaScreen, 2 h; actives 8.8% (n = 350,000); Potency, µM (titrated, usually from 102 µM), usual class: inhibitors; Q96KQ7; note: nearly all actives have a fitted effect of over 75% in size
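Compounds were preincubated with 20 nM G9a for 15 min, after which biotinylated H3K9 peptide (500 nM) and SAM (20 uM) started a 2 h room-temperature reaction. Monomethylated product was quantified by antibody-based AlphaScreen chemiluminescence.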
Each line names hits and unclear results; the compound was inactive in the other large screens; ! = not confirmed by another sample. The list is not random: actives were taken first. Their share in the collection is about 11%. Calls come from the whole dose curve; as a rule, active = well fitted inhibition curve with a large enough effect; inconclusive = small, poorly fitted or top-dose-only effect; inactive = no such curve, though single readings can be large or run the other way.

Nc1c(C(=O)NCC2CCCO2)c2nc3ccccc3nc2n1Cc1ccco1 (stereo not given)	none
COC(=O)c1ccc2ccn(CC(=O)NC(C)C)c2c1	G9a block inconclusive
CC1=C2CCC3C4CCC(=O)[C@@]4(C)CCC3[C@]2(C)CCC1=O (stereo not given in full)	none (no result: L3MBTL1 inh, BAZ2B block, HP1b chromo inh, JMJD2A Tudor)
CCNC(=O)[C@H]1O[C@@H](n2cnc3c(N)ncnc32)[C@H](O)[C@@H]1O	none (no result: L3MBTL1 inh)
O=C1NC(=O)N(c2ccc3c(c2)OCO3)C(=O)/C1=C/c1ccc(N2CCCC2)o1	G9a block inconclusive
CCC(C(N)=O)N1CCCC1=O (stereo not given)	none (no result: L3MBTL1 inh, BAZ2B block, HP1b chromo inh, JMJD2A Tudor)
CC1CCCN(C(=O)C2CCC(CNc3c(N4CCCCC4)c(=O)c3=O)CC2)C1 (stereo not given)	none
C=CCN1C(=O)NC(=O)/C(=C/c2ccc(OC)c(COc3ccc(NC(C)=O)cc3)c2)C1=O	none (no result: G9a block)
CC(C)CCNC(=O)CN1C(=O)CN=C(c2ccccc2)c2ccccc21	none (no result: L3MBTL1 inh)
O=C1CC(N2CCC(n3c(=O)[nH]c4ccccc43)CC2)C(=O)N1c1ccc(F)cc1 (stereo not given)	G9a block inconclusive
COc1ccc(NC(=O)CN2C(=O)CN=C(c3ccccc3)c3ccccc32)c(OC)c1	BAZ2B block inconclusive, HP1b chromo inh inconclusive (no result: L3MBTL1 inh)
O=C(NCc1ccc(Cl)cc1)C1CCCN(C(=O)c2cnn(-c3ccc(F)cc3)c2-n2cccc2)C1 (stereo not given)	G9a block inconclusive (no result: L3MBTL1 inh)
CN1CC(C(=O)c2ccc([N+](=O)[O-])cc2)C(c2ccc(Cl)cc2)C1 (stereo not given)	BAZ2B block inconclusive, HP1b chromo inh inconclusive, JMJD2A Tudor 45µM (no result: L3MBTL1 inh)
Cc1ccc2c(c1)C1CN(C)CCC1N2C(=O)c1ccc(Br)o1 (stereo not given)	G9a block 79µM (no result: L3MBTL1 inh)
CCCN1CCC[C@@H]2Cc3cn[nH]c3C[C@H]21	none (no result: L3MBTL1 inh, BAZ2B block, HP1b chromo inh, JMJD2A Tudor)
CCn1cc(C(=O)O)c(=O)c2ccc(C)nc21	BAZ2B block 79.4µM, G9a block 8.91µM!
C=C(C)[C@H]1O[C@H]2CC[C@@]3(C)[C@@](O)(CC[C@H]4[C@@H]5OC(C)(C)[C@H]6C[C@@H]7C(=C)Cc8c(Cl)cc9[nH]c(c5c9c8[C@@]76O)[C@@]43C)[C@]23O[C@@H]3[C@H]1O	none (no result: L3MBTL1 inh, BAZ2B block, HP1b chromo inh, JMJD2A Tudor)
COc1ccnc(N=CNOCc2ccc(C)cc2)c1C#N	none (no result: L3MBTL1 inh)
O=C(Nc1ccc(Cl)c(Cl)c1)c1ccco1	BAZ2B block inconclusive (no result: G9a block)
COc1ccc(C(=O)C2CN(C)CC2c2ccc(Cl)cc2)cc1 (stereo not given)	L3MBTL1 inh inconclusive
CC1(C)N(O)C2CCCCC2N1O (stereo not given)	JMJD2A Tudor 2.82µM, G9a block 8.91µM
CCOC(=O)c1c(N)n(CCCOC(=O)c2ccco2)c2nc3ccccc3nc12	none (no result: L3MBTL1 inh)
CCCCn1c(O)c(C=NC2CCCCC2N)c(=O)[nH]c1=O (stereo not given)	BAZ2B block inconclusive, G9a block 4µM (no result: L3MBTL1 inh)
FC(F)OC(F)(F)C(F)Cl (stereo not given)	none (no result: L3MBTL1 inh, BAZ2B block, HP1b chromo inh, JMJD2A Tudor)
O=C(CNC(=O)c1ccccc1)NCC(=O)OCC(=O)c1ccc([N+](=O)[O-])cc1	G9a block 8.9µM
CC1CCc2cc(F)cc3c(=O)c(C(=O)O)cn1c23 (stereo not given)	BAZ2B block 56µM, JMJD2A Tudor inconclusive, G9a block 8.9µM
O=C(CN1C(=O)CN=C(c2ccccc2)c2ccccc21)NCc1ccco1	L3MBTL1 inh 20µM, BAZ2B block inconclusive, G9a block inconclusive
Cc1cccc(N2C(=O)/C(=C/c3ccc(CN(CCC#N)S(C)(=O)=O)o3)C(=O)NC2=S)c1	BAZ2B block 50µM, HP1b chromo inh inconclusive, JMJD2A Tudor 50µM, G9a block inconclusive (no result: L3MBTL1 inh)
CN1CCN(/N=C/c2c(O)n(Cc3ccc(F)cc3)c(=O)[nH]c2=O)CC1	G9a block 56µM
CCOC(=O)c1ccc(-n2c(N)c(C(=O)NCC3CCCO3)sc2=S)cc1 (stereo not given)	BAZ2B block inconclusive, HP1b chromo inh 14.1µM, JMJD2A Tudor inconclusive, G9a block 10µM
CCN(CC)c1ccc(N=Cc2c(O)n(CCc3ccc(OC)c(OC)c3)c(=O)[nH]c2=O)cc1	G9a block 7.1µM
O=C(O)CCCC[C@@H]1SC[C@@H]2NC(=O)N[C@@H]21	JMJD2A Tudor inconclusive (no result: L3MBTL1 inh, BAZ2B block, G9a block)
Cc1ccc(N2C(=O)/C(=C/c3ccc(CN(CCC#N)S(C)(=O)=O)o3)C(=O)NC2=S)cc1C	L3MBTL1 inh inconclusive, BAZ2B block 40µM, G9a block 8.9µM (no result: HP1b chromo inh, JMJD2A Tudor)

Source: PubChem
